Source: PubChem BioAssay
esBAF inh = SWI/SNF esBAF complex inhibition. mouse ES cells, Bmi1-luciferase knock-in reporter, 24 h; 100% = twice the neutral-well signal. reporter increase, % at 12.5 µM. 350,000 tested, 2% active. AID 602393; in the data active = activation above about 40%; inconclusive = no clear call, values can overlap the other calls;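 also: a rise in the Bmi1 reporter signal indicates esBAF inhibition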
Statin myotox sup = suppression of simvastatin myotoxicity. C2C12 myotubes + simvastatin, ATP luminescence, 48 h; scaled: DMSO 0, geranylgeraniol control 100. rescue of ATP level, % at 7.49 µM. 330,000 tested, 0.78% active. AID 602340;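 active = mean ATP rescue above about 67%, or every replicate alone reaching that limit, limit read from the data, passing the limit was not always enough; inconclusive = no clear call, values can overlap the other calls; inactive = mean under the limit and some replicate under it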;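 also: myotubes were challenged with 10 µM simvastatin during compound exposure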
Wnt bcat act = activates Wnt/beta-catenin signaling in a reporter cell assay; activation, % at 9.35 µM; activator, plate reader; 300,000 tested, 1.2% active; in the data active = activation above about 30%, passing the limit was not always enough; inconclusive = no clear call, values can overlap the other calls
MITF act = activators of MITF-driven TRPM1 promoter activity in SK-MEL-5 cells. SK-MEL-5 TRPM1-promoter luciferase, 24 h; % of positive control, neutral wells = 0. activation, % at 12.5 µM. 300,000 tested, 0.75% active. AID 588334;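 active = mean activation of at least 80% with every replicate also reaching 80%; inconclusive = mean reaches 80% but some replicate falls short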
Hits are given with their value. A selection: hits, their analogues and other compounds. The true share with any hit is near 3%.

What do the screens show for `COc1ccc(C(=O)/C=C/c2cn(CN3CCN(C)CC3)c3ccccc23)cc1`?
esBAF inh: 51; Statin myotox sup: inactive; MITF act: 95

How did COc1ccc(-c2noc(-c3ccoc3C)n2)cc1OC do in these assays?
Wnt bcat act: inactive; MITF act: 89

What do the screens show for `COc1ccccc1-c1ccc([C@@H]2[C@@H](CO)N(C(=O)C3CCC3)[C@H]2C#N)cc1`?
esBAF inh: inactive; Statin myotox sup: inactive

How did COc1ccccc1S(=O)(=O)N[C@H]1CC[C@@H](CC(=O)N2CCCCC2)O[C@H]1CO do in these assays?
esBAF inh: inactive; Statin myotox sup: inactive

How did Cc1nc2ncnn2c(N2CCN(C(c3ccccc3)c3ccccc3)CC2)c1C do in these assays?
esBAF inh: inactive; Statin myotox sup: 79.1; MITF act: inactive

How did O=C(C[C@@H]1C[C@H]2c3cc(NC(=O)CC4CC4)ccc3O[C@H]2[C@H](CO)O1)NCc1ccc(Cl)cc1 do in these assays?
esBAF inh: inactive; Statin myotox sup: inactive

What do the screens show for `CCCc1ccc(OCc2nc(-c3ccc(NC(=O)c4cccs4)cc3)no2)cc1`?
Wnt bcat act: inactive; MITF act: 94

How did CC1=C(C(=O)OCc2ccccc2)C(c2ccc(Br)cc2)NC(=O)N1CCCCCC(=O)O (stereo unspecified) do in these assays?
esBAF inh: 90.5; Statin myotox sup: inactive; Wnt bcat act: 45.7; MITF act: inactive

How did O=C(Cc1ccncc1)NCC[C@H]1CC[C@H](NC(=O)Nc2ccc(Cl)cc2)[C@H](CO)O1 do in these assays?
esBAF inh: inactive; Statin myotox sup: inactive

How did N/C(=N\OC(=O)c1ccc2c(c1)OCO2)c1ccc([N+](=O)[O-])cc1 do in these assays?
esBAF inh: inactive; Statin myotox sup: inactive; Wnt bcat act: inactive; MITF act: inactive

What do the screens show for `O=C(NCCc1ccncc1)[C@@H]1[C@@H](CO)[C@@H]2Cn3c(ccc(-c4cccnc4)c3=O)[C@@H]2N1C(=O)C1CC1`?
esBAF inh: inactive; Statin myotox sup: inactive

How did O=c1c2ccccc2oc2ccc(NCCCN3CCOCC3)cc12 do in these assays?
esBAF inh: inactive; Statin myotox sup: inactive; Wnt bcat act: inactive; MITF act: 137

How did O=C(Nc1ccc(Cl)cc1C(F)(F)F)c1ccccc1Cl do in these assays?
Wnt bcat act: inactive; MITF act: inactive

How did O=C(Nc1ccc(Cl)cc1Cl)c1csc(-c2cccnc2)n1 do in these assays?
esBAF inh: 63.8; Statin myotox sup: inactive; Wnt bcat act: inactive; MITF act: inactive

What do the screens show for `CO[C@H]1CN(C)C(=O)c2cc(NS(C)(=O)=O)ccc2OC[C@H](C)N(C(=O)CN(C)C)C[C@H]1C`?
esBAF inh: inactive; Statin myotox sup: inactive

How did O=C(COc1ccc2ccccc2c1)N1CCCC1 do in these assays?
esBAF inh: inactive; Statin myotox sup: inactive; Wnt bcat act: 36; MITF act: inactive

Results for COc1ccc(OCc2cc(C(=O)N3CCCC(CO)C3)no2)c2ccccc12 (stereo unspecified) ?
Wnt bcat act: 32.7; MITF act: inactive

What do the screens show for `O=C(Nc1cccc(O)c1)c1ccc(NC(=O)c2cccs2)cc1`?
Wnt bcat act: inactive; MITF act: 103

How did C[C@H]1CN([C@@H](C)CO)C(=O)c2cc(C3=CCCC3)cnc2O[C@H]1CN(C)C(=O)C1CC1 do in these assays?
Statin myotox sup: inactive

How did CCC(=O)Nc1ccc2c(c1)C(=O)N(C)C[C@H](OC)[C@@H](C)CN(C(=O)Cc1ccccn1)[C@H](C)CO2 do in these assays?
esBAF inh: inactive; Statin myotox sup: inactive

What do the screens show for `CCC(=O)c1ccc(O)cc1`?
esBAF inh: inactive; Statin myotox sup: inactive; Wnt bcat act: inactive; MITF act: inactive

Results for N#Cc1ccc(/C=C(\C(=O)C(=O)O)c2ccc3ccccc3n2)cc1 ?
esBAF inh: inactive; Statin myotox sup: inactive; Wnt bcat act: inactive; MITF act: inactive

How did CCc1cc(/C(Cc2ccc3ccccc3n2)=N\O)c(O)cc1O do in these assays?
esBAF inh: 50.1; Statin myotox sup: inactive; Wnt bcat act: inactive; MITF act: inactive

How did C[C@@H]1CN([C@H](C)CO)S(=O)(=O)c2ccc(C#Cc3ccncc3)cc2O[C@H]1CN(C)C(=O)C1CC1 do in these assays?
Statin myotox sup: inactive

What do the screens show for `Cc1ccc(S(=O)(=O)N(C)CC(=O)Nc2cc(C)ccn2)cc1`?
esBAF inh: 66; Statin myotox sup: inactive; Wnt bcat act: 38; MITF act: inactive

How did Cc1cc(/C=C2/C(=O)N(C)C(=S)N2C)c(C)n1C1CC1 do in these assays?
esBAF inh: inactive; Statin myotox sup: inactive; Wnt bcat act: inactive; MITF act: inactive

What do the screens show for `C[C@@H]1CN([C@@H](C)CO)C(=O)c2cccc(NC(=O)Nc3ccccc3)c2O[C@H]1CN(C)C(=O)Nc1ccc2c(c1)OCO2`?
esBAF inh: 61; Statin myotox sup: inactive

Results for N/C(=N\OC(=O)c1ccc(Cl)cc1[N+](=O)[O-])c1cccnc1 ?
Wnt bcat act: 37.3

Results for O=C1/C(=C/N(C(=O)c2ccco2)c2ccc(Br)cc2)Sc2ccccc21 ?
esBAF inh: 48; Statin myotox sup: inactive; MITF act: inactive

Results for COCCNC(=O)C[C@@H]1CC[C@@H]2[C@H](COc3ccc(NC(=O)C4CCCC4)cc3C(=O)N2C)O1 ?
esBAF inh: inactive; Statin myotox sup: inactive

What do the screens show for `Cc1noc(C)c1NC(=O)Nc1cccc2c1O[C@H](CN(C)S(=O)(=O)c1ccc(Cl)cc1)[C@@H](C)CN([C@H](C)CO)C2=O`?
esBAF inh: inactive; Statin myotox sup: inactive

What do the screens show for `O=C(NCc1ccccc1)c1csc(-c2cccnc2)n1`?
Wnt bcat act: inactive; MITF act: inactive

Results for Cc1ccnc(N2CCCC(C(=O)NCc3cccs3)C2)n1 (stereo unspecified) ?
esBAF inh: inactive; Statin myotox sup: inactive; Wnt bcat act: inactive; MITF act: inactive

What do the screens show for `CCNc1nc(-c2ccc(Cl)cc2)cs1`?
esBAF inh: 90; Statin myotox sup: inactive; MITF act: 111

What do the screens show for `O=C(NCCSc1ccccc1)c1cccnc1`?
esBAF inh: 58; Statin myotox sup: inactive; MITF act: inactive

What do the screens show for `O=C(Nc1ccc(Cl)cc1)Nc1ccc(Br)cn1`?
esBAF inh: inconclusive; Statin myotox sup: inactive; Wnt bcat act: inactive; MITF act: 94

Results for CC(=O)Nc1ccc2nc(-c3ccccn3)[nH]c2c1 ?
esBAF inh: inactive; Statin myotox sup: inactive; Wnt bcat act: 36; MITF act: inactive

Results for O=C(Nc1cccc(Cl)c1)N1CCN(Cc2ccccc2)CC1 ?
esBAF inh: 74; Statin myotox sup: inactive; Wnt bcat act: inactive; MITF act: inconclusive

What do the screens show for `O=S(=O)(c1ccccc1)N1CC[C@@H]2[C@H](CO)Nc3ccc(C#Cc4ccccc4F)cc3[C@@H]21`?
esBAF inh: inactive; Statin myotox sup: inactive

What do the screens show for `COc1ccc(C(=O)COc2cccc(NC(=O)c3ccco3)c2)cc1`?
Wnt bcat act: inactive; MITF act: inactive
